From PubChem BioAssay AID624330 (Southern Research Specialized Biocontainment Screening …, 2012)
Among all 340,000 compounds or so, about 2,100 (0.62%) were called active. The list is a sample of the results. Potency and affinity values are given separately. Values without a mark were called inactive.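 How the source made its calls: active means first-screen hits whose inhibition reached a set limit at any dose in the follow-up dose series; inconclusive means inhibition above the set first-screen limit but never retested; inactive means the rest.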

target: Rac GTPase-activating protein 1 (Homo sapiens) (UniProt Q9H0H5); test: MgcRacGAP GTPase-activating activity inhibitors, confirmation, biochemical, ADP Hunter fluorescence, primary and confirmatory (AID 624330); conditions: MgcRacGAP-stimulated Rac1 GTP hydrolysis, at 30 µM, hits give high values, GST-tagged Rac1 F28L mutant substrate;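 further: fluorescence reports GDP produced by GAP-driven GTP hydrolysis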
Sequence (Q9H0H5 whole entry, looked up): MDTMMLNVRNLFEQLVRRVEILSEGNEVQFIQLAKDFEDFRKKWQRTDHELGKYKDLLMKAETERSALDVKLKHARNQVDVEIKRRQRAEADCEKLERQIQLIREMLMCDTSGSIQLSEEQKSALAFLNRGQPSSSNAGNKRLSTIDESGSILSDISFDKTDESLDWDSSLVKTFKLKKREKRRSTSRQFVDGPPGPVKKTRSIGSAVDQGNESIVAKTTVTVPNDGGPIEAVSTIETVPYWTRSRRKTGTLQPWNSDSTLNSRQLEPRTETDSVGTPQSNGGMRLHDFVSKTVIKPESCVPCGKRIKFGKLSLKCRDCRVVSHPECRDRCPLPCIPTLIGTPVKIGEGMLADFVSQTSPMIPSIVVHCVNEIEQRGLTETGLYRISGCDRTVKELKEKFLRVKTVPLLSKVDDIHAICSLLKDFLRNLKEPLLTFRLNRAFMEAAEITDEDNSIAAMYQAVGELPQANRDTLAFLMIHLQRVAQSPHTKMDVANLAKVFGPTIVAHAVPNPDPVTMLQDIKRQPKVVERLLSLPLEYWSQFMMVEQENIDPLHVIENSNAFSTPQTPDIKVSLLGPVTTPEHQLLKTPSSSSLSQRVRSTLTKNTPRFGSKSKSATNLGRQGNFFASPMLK

**Q.** How did the inhibition turn out when COc1ccccc1CNCc1ccc(OC)c(OC)c1OC was run?
**A.** Its inhibition is 20.1%.

**Q.** Which inhibition does the source give for COc1cc(CNCc2cccc(OC)c2OC)cc(OC)c1 here?
**A.** The inhibition was 20.9%.

**Q.** Which inhibition does the source give for COCC(C)NCc1cccc(C)c1 (centres undefined) here?
**A.** Its inhibition is 5.01%.

**Q.** For COCC(C)NCc1cc(Br)ccc1OC (centres undefined), which inhibition is on record?
**A.** The inhibition was 26.2%.

**Q.** How did the inhibition turn out when COc1cccc(CNCc2ccccn2)c1OC was run?
**A.** The inhibition was 8.4%.

**Q.** For COc1cccc(CNCc2cccc(Br)c2)c1OC, which inhibition is on record?
**A.** The inhibition was 24.4%.

**Q.** With N#CCCn1cc(C(=O)Nc2ccc(C(=O)O)cc2)c(-c2ccc([N+](=O)[O-])cc2)n1 as the molecule, how does the inhibition read?
**A.** The inhibition was 5.44%.

**Q.** With O=C(C(=O)c1ccc(O)cc1)c1ccccc1 as the molecule, how does the inhibition read?
**A.** Its inhibition is 3.36%.

**Q.** How did the inhibition turn out when O=C1Cn2c(nc3ccccc32)-c2ccccc2N1 was run?
**A.** Its inhibition is 1.15%.

**Q.** With CCCCc1ccc(S(=O)(=O)NCCCN2CCCC2=O)cc1 as the molecule, how does the inhibition read?
**A.** Its inhibition is 6.42%.

**Q.** For Cc1ccc(Cn2c(CCNc3nc(-c4ccc(Cl)c([N+](=O)[O-])c4)cs3)nc3cc(Cl)c(Cl)cc32)cc1, which inhibition is on record?
**A.** The inhibition was 7.46%.

**Q.** For CC(C)(C)OC(=O)C[C@H]1C/C=C\C[C@@H](CC(=O)N[C@@H](CO)Cc2ccccc2)C(=O)NC[C@H](c2ccccc2)OC1=O, which inhibition is on record?
**A.** Its inhibition is 2.19%.

**Q.** For Cc1cn(C2CC(OC(=O)C(C)C)C(CO)O2)c(=O)[nH]c1=O (centres undefined), which inhibition is on record?
**A.** The inhibition was 6.43%.

**Q.** How did the inhibition turn out when O=c1[nH]cn[nH]1 was run?
**A.** The inhibition was 0.25%.

**Q.** With CC(CCN(C)C)OC(=O)c1ccc(C(C)c2ccccc2)o1 (centres undefined) as the molecule, how does the inhibition read?
**A.** Its inhibition is 1.78%.

**Q.** Which inhibition does the source give for Brc1ccc2c(c1)OCCOCCOCCOCCOCCO2 here?
**A.** The inhibition was 8.26%.

**Q.** With Oc1c(Cl)cc(Cl)cc1C=Nc1ccc2c(c1)OCCO2 as the molecule, how does the inhibition read?
**A.** The inhibition was 4.97%.

**Q.** Which inhibition does the source give for Oc1c(Br)cc(Br)cc1C=Nc1ccc2c(c1)OCO2 here?
**A.** The inhibition was 15.4%.

**Q.** Which inhibition does the source give for Brc1ccc2c(c1)OCCOCCOCCOCCOCCOCCO2 here?
**A.** Its inhibition is 0.25%.

**Q.** Which inhibition does the source give for O=S(=O)(c1ccc(SCc2cccc(Cl)c2)nc1)N1CCCC1 here?
**A.** The inhibition was 2.55%.

**Q.** CC(=O)c1cccc(OC(=O)C2=CC=CN3CCS(=O)(=O)N=C23)c1 was tested. Which inhibition did it give?
**A.** The inhibition was 7.32%.

**Q.** COc1ccc2c(c1)c1nc3ccccc3nc1n2Cc1ccc(OC)c(OC)c1 was tested. Which inhibition did it give?
**A.** Its inhibition is 8.38%.

**Q.** For COc1cccc(CN(C)C(=O)Nc2cccc(C(F)(F)F)c2)c1OC, which inhibition is on record?
**A.** Its inhibition is -4.29%.

**Q.** Which inhibition does the source give for Brc1ccc(OCc2nnc3n2CCC3)cc1 here?
**A.** Its inhibition is 5.52%.

**Q.** O=C(COc1cccnc1[N+](=O)[O-])N1CCc2ccccc21 was tested. Which inhibition did it give?
**A.** Its inhibition is 0.83%.

**Q.** CCN(CC)c1ccc(-c2c(C#N)c(N)nc(OC)c2C#N)cc1 was tested. Which inhibition did it give?
**A.** The inhibition was -1.06%.

**Q.** With COc1ccc(N=c2sc3ccccc3n2C)cc1 as the molecule, how does the inhibition read?
**A.** Its inhibition is 3.05%.

**Q.** How did the inhibition turn out when Cn1c(=Nc2ccccc2)sc2ccccc21 was run?
**A.** Its inhibition is 4.04%.

**Q.** Which inhibition does the source give for CCC(=NOCc1ccccc1)C(=O)NNS(=O)(=O)c1ccc(C)cc1 here?
**A.** The inhibition was 0.04%.

**Q.** Which inhibition does the source give for COc1cc(/C=N/Nc2ccccc2C(F)(F)F)ccc1O here?
**A.** Its inhibition is 20.2%.

**Q.** Which inhibition does the source give for COc1ccc(/C=N/NC(=O)c2ccc(-c3ccccc3)cc2)cc1O here?
**A.** Its inhibition is 25.4%.

**Q.** Which inhibition does the source give for O=C(N/N=C/c1ccc(F)cc1)c1ccc(-n2cnnn2)cc1 here?
**A.** Its inhibition is -4.33%.

**Q.** Nc1ccc(C(=O)N/N=C/c2cn(Cc3ccccc3)c3ccccc23)cc1 was tested. Which inhibition did it give?
**A.** The inhibition was 0.58%.

**Q.** How did the inhibition turn out when COc1cc(C(=O)N/N=C/c2ccc(OC(=O)c3ccccc3)c(OC)c2)ccc1O was run?
**A.** Its inhibition is 25.2%.

**Q.** For COc1cc(C(=O)N/N=C/c2cn(Cc3cccc(F)c3)c3ccccc23)ccc1O, which inhibition is on record?
**A.** Its inhibition is 28.6%.

**Q.** With COc1cc(C=NNc2nc3c([nH]2)c(=O)n(C)c(=O)n3C)ccc1O as the molecule, how does the inhibition read?
**A.** Its inhibition is 12.7%.

**Q.** With O=C(N/N=C/c1cccc(O)c1)c1ccc(-n2cnnn2)cc1 as the molecule, how does the inhibition read?
**A.** Its inhibition is 1.77%.

**Q.** CCn1c(CNC(=O)c2ccco2)nnc1SCC(=O)c1ccccc1 was tested. Which inhibition did it give?
**A.** The inhibition was 13.1%.

**Q.** How did the inhibition turn out when CCN(CC)S(=O)(=O)c1cccc(NC(=O)C(=O)c2c(-c3ccccc3)cc3ccccn23)c1 was run?
**A.** The inhibition was 9%.

**Q.** With O=C(/C=C/c1ccc(Cl)cc1)N1CCN(Cc2ccccc2)CC1 as the molecule, how does the inhibition read?
**A.** Its inhibition is 10.8%.

**Q.** For CC(Oc1ccc(Br)cc1)C(=O)Nc1ccc(S(=O)(=O)Nc2nccs2)cc1 (centres undefined), which inhibition is on record?
**A.** Its inhibition is 3.41%.

**Q.** How did the inhibition turn out when COc1cc(C=NCc2ccccc2)ccc1O was run?
**A.** Its inhibition is 15.5%.

**Q.** How did the inhibition turn out when COc1ccc(NS(=O)(=O)c2cccc(C(=O)NN=Cc3ccc(OC)c(O)c3)c2)cc1 was run?
**A.** Its inhibition is 22.5%.

**Q.** COc1ccc(NS(=O)(=O)c2cccc(C(=O)N/N=C/c3ccc(O)cc3)c2)cc1 was tested. Which inhibition did it give?
**A.** Its inhibition is 16.4%.

**Q.** COc1ccc(/C=N/NC(=O)c2cc[n+]([O-])cc2)cc1 was tested. Which inhibition did it give?
**A.** Its inhibition is 2.43%.

**Q.** COc1ccc(/C=N/Nc2cc(=O)n(C)c(=O)n2C)cc1OC was tested. Which inhibition did it give?
**A.** The inhibition was 1.57%.

**Q.** For Cn1c(N/N=C\c2cccc(O)c2)cc(=O)n(C)c1=O, which inhibition is on record?
**A.** The inhibition was 11.6%.

**Q.** COc1ccc(/C=N/NC(=O)c2cc[n+]([O-])cc2)cc1OC was tested. Which inhibition did it give?
**A.** The inhibition was 1.48%.

**Q.** COc1cc(/C=N/Nc2ccccc2)ccc1O was tested. Which inhibition did it give?
**A.** The inhibition was 13%.

**Q.** Cc1ccc(C(=O)N2CCN(S(=O)(=O)c3ccc(C)c([N+](=O)[O-])c3)C2)cc1 was tested. Which inhibition did it give?
**A.** The inhibition was 6.42%.

**Q.** With O=S(=O)(c1ccc(-c2csc(=Nc3ccccc3)n2CCCN2CCOCC2)cc1)N1CCOCC1 as the molecule, how does the inhibition read?
**A.** Its inhibition is 3.34%.

**Q.** Which inhibition does the source give for CCCCCCCNC(=O)C1(CC2CC(c3ccc(Cl)cc3)=NO2)CCN(C(=O)Cc2ccc(F)cc2)CC1 (centres undefined) here?
**A.** The inhibition was 4.28%.

**Q.** Fc1ccc(CN2CCCN(Cc3nc(-c4ccc5c(c4)OCO5)no3)CC2)cc1 was tested. Which inhibition did it give?
**A.** Its inhibition is 7.98%.

**Q.** Which inhibition does the source give for CCCC(=O)Nc1ccc(C(=O)COC(=O)C2CC2)cc1 here?
**A.** Its inhibition is 6.42%.

**Q.** Cc1cc(C)c(C(=O)N2CCCC(CNC(=O)C3(c4ccc(Cl)cc4)CC3)C2)c(=O)[nH]1 (centres undefined) was tested. Which inhibition did it give?
**A.** Its inhibition is 6.3%.

**Q.** CNC(=O)c1ccc(CN(C)C(=O)c2cccc(S(=O)(=O)N3CCc4ccccc4C3)c2)cc1 was tested. Which inhibition did it give?
**A.** Its inhibition is 15.5%.

**Q.** For COc1ccc2[nH]c(C(=O)N/N=C/c3ccc(OC)c(O)c3)cc2c1, which inhibition is on record?
**A.** Its inhibition is 26.2%.

**Q.** For COc1ccc(/C=N\NC(=O)c2cc(O)c(O)c(O)c2)cc1CN1CCN(c2ccc(F)cc2)CC1, which inhibition is on record?
**A.** Its inhibition is -36.7%.

**Q.** COc1ccc(/C=N/NC(=O)c2ccc(C)cc2)cc1CN1CCN(c2ccc(F)cc2)CC1 was tested. Which inhibition did it give?
**A.** Its inhibition is 11.1%.

**Q.** COc1ccc(/C=N/NC(=O)c2cc3cc(OC)c(OC)cc3[nH]2)cc1 was tested. Which inhibition did it give?
**A.** The inhibition was 10.7%.

**Q.** With O=C(N/N=C/c1ccc(F)cc1)c1cc[n+]([O-])cc1 as the molecule, how does the inhibition read?
**A.** The inhibition was 2.39%.

**Q.** With COc1cc(/C=N/NC(=O)c2cc[n+]([O-])cc2)cc(OC)c1OC as the molecule, how does the inhibition read?
**A.** The inhibition was 7.29%.

**Q.** COc1cc(C(=O)N/N=C/c2ccc3c(c2)c2ccccc2n3C)ccc1O was tested. Which inhibition did it give?
**A.** Its inhibition is 22.2%.

**Q.** O=C(N/N=C/c1ccncc1)c1ccc(-n2cccc2)cc1 was tested. Which inhibition did it give?
**A.** Its inhibition is -9.21%.
